Assay [1] in a line: NCI Yeast Anticancer Drug Screen. Data for the rad50 strain (AID 155).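 Also: 0% = growth of vehicle-only cultures of the same strain.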 To be noted: S. cerevisiae rad50 strain growth inhibition, active compounds read high. The procedure, abridged:
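Compounds were tested on a yeast strain with an engineered DNA damage repair alteration; the reported value is growth inhibition normalised to vehicle treatment.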

Assay [2] can be described thus: NCI Yeast Anticancer Drug Screen. Data for the mec2-1 strain (AID 157). To be noted: S. cerevisiae mec2-1 strain, active compounds read high. The procedure, abridged: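 Compounds were applied to mec2-1 yeast cells. Their growth was then compared with that of vehicle-treated cultures to give growth inhibition.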
The nature of assay [3]: NCI Yeast Anticancer Drug Screen. Data for the sgs1 mgt1 strain (AID 161).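 Also: 0% = growth of cultures given vehicle only.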 The settings on record: S. cerevisiae sgs1 mgt1 strain, active compounds read high. In outline: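 Percent growth inhibition was derived by comparing compound-exposed mutant yeast with vehicle-exposed cultures. The strain carries alterations in DNA damage repair.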
A short description of assay [4]: NCI Yeast Anticancer Drug Screen. Data for the cln2 rad14 strain (AID 165).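 Also: 0% = growth equal to vehicle treated cultures.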 The settings on record: S. cerevisiae cln2 rad14 strain, active compounds read high. In outline: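 Strain: cln2 rad14 yeast, altered in cell cycle control and DNA damage repair. Read-out: growth inhibition vs vehicle.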
A short description of assay [5]: NCI Yeast Anticancer Drug Screen. Data for the bub3 strain (AID 167). The settings on record: S. cerevisiae bub3 mutant strain, active compounds read high. The procedure, abridged:
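Growth of a checkpoint-deficient yeast mutant is measured after compound exposure. Values represent inhibition relative to vehicle.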

Assay [6] in a line: NCI Yeast Anticancer Drug Screen. Data for the mlh1 rad18 strain (AID 175). The settings on record: S. cerevisiae mlh1 rad18 strain growth inhibition, active compounds read high. In outline: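 A repair-deficient yeast strain is exposed to test compound, and growth is scored relative to vehicle-treated controls.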
The mark [7] stands for this setting: at 5.0 µM (retest, dose inferred, filed as 0.5).
[8] abbreviates: at 50.0 µM (retest, dose inferred, filed as 5.0).

Each structure is given as a SMILES string. The panel holds about 79,000 compounds, 15% with a hit somewhere; the sample as a whole holds those more often. Values without a mark were called inactive. Calls of active or inactive are those of the source. Rule as the data show it: active = growth inhibition above about 70%; inactive = the rest.

On to `CN(C)CC(O)c1cc(-c2ccc(Cl)c(Cl)c2)nc2c(Cl)cc(Cl)cc12` (configuration not stated), for which the growth inhibition in assay [1] (setting [7]) is 3%; in assay [1] (setting [8]), 98% (active); in assay [1] (at 50.0 µM), 97.8% (active); in assay [2] (setting [7]), -3%; in assay [2] (setting [8]), 99% (active); in assay [2] (at 50.0 µM), 98.5% (active). For the same molecule, the growth inhibition is -9% in assay [3] (setting [7]); 99% (active) in assay [3] (setting [8]); 98.5% (active) in assay [3] (at 50.0 µM); -4% in assay [4] (setting [7]); 97% (active) in assay [4] (setting [8]); 98.2% (active) in assay [4] (at 50.0 µM). The growth inhibition in assay [5] (setting [7]) was 0%; in assay [5] (setting [8]), 75% (active); in assay [5] (at 50.0 µM), 98.3% (active); in assay [6] (setting [7]) it was 1%; in assay [6] (setting [8]) it was 98% (active); in assay [6] (at 50.0 µM), 98% (active).
For `O=[N+]([O-])c1cc(F)c(Sc2cc(Br)c([N+](=O)[O-])cc2F)cc1Br`, the growth inhibition in assay [1] (setting [7]) is 1%; in assay [1] (setting [8]), -16%; in assay [1] (at 50.0 µM), 8.85%; in assay [2] (setting [7]) it was -1%; in assay [2] (setting [8]) it was -8%; in assay [2] (at 50.0 µM), 9.55%. Further, the growth inhibition was -1% in assay [3] (setting [7]); -7% in assay [3] (setting [8]); 3.05% in assay [3] (at 50.0 µM); 1% in assay [4] (setting [7]); -21% in assay [4] (setting [8]); 43.5% in assay [4] (at 50.0 µM). Further, the growth inhibition is 6% in assay [5] (setting [7]); -3% in assay [5] (setting [8]); 28.9% in assay [5] (at 50.0 µM); 0% in assay [6] (setting [7]); -4% in assay [6] (setting [8]); 19.9% in assay [6] (at 50.0 µM).
In the case of `CCCC(=O)c1ccc(OC)cc1`, the growth inhibition in assay [1] (setting [7]) is 0%; in assay [1] (setting [8]), 28%; in assay [1] (at 50.0 µM), 41.9%; in assay [2] (setting [7]), 1%; in assay [2] (setting [8]), 70% (active); in assay [2] (at 50.0 µM) it was -11.3%. In addition, the growth inhibition in assay [3] (setting [7]) was 0%; in assay [3] (setting [8]), 13%; in assay [3] (at 50.0 µM) it was 14.9%; in assay [4] (setting [7]), 1%; in assay [4] (setting [8]) it was 10%; in assay [4] (at 50.0 µM), 17.6%. The growth inhibition in assay [5] (setting [7]) was -6%; in assay [5] (setting [8]), 98% (active); in assay [5] (at 50.0 µM) it was 20.9%; in assay [6] (setting [7]) it was -1%; in assay [6] (setting [8]), 61%; in assay [6] (at 50.0 µM), 6.25%.
As for `CC[N+](C)(CC)CCC(=O)/C=C/c1ccccc1`, the growth inhibition in assay [1] (setting [7]) is 15%; in assay [1] (setting [8]), 54%; in assay [1] (at 50.0 µM) it was 87.5% (active); in assay [2] (setting [7]) it was 11%; in assay [2] (setting [8]) it was 69%; in assay [2] (at 50.0 µM) it was 93% (active). Moreover, the growth inhibition in assay [3] (setting [7]) was 5%; in assay [3] (setting [8]) it was 55%; in assay [3] (at 50.0 µM), 88.6% (active); in assay [4] (setting [7]) it was 16%; in assay [4] (setting [8]) it was 49%; in assay [4] (at 50.0 µM), 53.1%. For the same molecule, the growth inhibition in assay [5] (setting [7]) was 3%; in assay [5] (setting [8]), 74% (active); in assay [5] (at 50.0 µM), 76.5% (active); in assay [6] (setting [7]), 11%; in assay [6] (setting [8]), 46%; in assay [6] (at 50.0 µM), -47.8%.
With `CN(Cc1ccccc1)CC(O)c1ccc(/C=C/c2ccc(Cl)cc2)cc1` (configuration not stated), the growth inhibition in assay [1] (setting [7]) is 55%; in assay [1] (setting [8]) it was 66%; in assay [1] (at 50.0 µM), 86.1% (active); in assay [2] (setting [7]), 38%; in assay [2] (setting [8]), 66%; in assay [2] (at 50.0 µM), 65.5%. The growth inhibition in assay [3] (setting [7]) was 87% (active); in assay [3] (setting [8]), 92% (active); in assay [3] (at 50.0 µM), 95.9% (active); in assay [4] (setting [7]), 52%; in assay [4] (setting [8]), 64%; in assay [4] (at 50.0 µM) it was 87.6% (active). Moreover, the growth inhibition in assay [5] (setting [7]) was 68%; in assay [5] (setting [8]), 82% (active); in assay [5] (at 50.0 µM), 69.6%; in assay [6] (setting [7]), 56%; in assay [6] (setting [8]) it was 73% (active); in assay [6] (at 50.0 µM), 86.2% (active).
In the case of `Cc1[nH]c2ccccc2c1/C=C1/CCCCCCC1=O`, the growth inhibition in assay [1] (setting [7]) was -1%; in assay [1] (setting [8]) it was 45%; in assay [1] (at 50.0 µM) it was 93.8% (active); in assay [2] (setting [7]) it was -20%; in assay [2] (setting [8]), 34%; in assay [2] (at 50.0 µM) it was 93.6% (active). Moreover, the growth inhibition was -11% in assay [3] (setting [7]); 66% in assay [3] (setting [8]); 96.5% (active) in assay [3] (at 50.0 µM); 3% in assay [4] (setting [7]); 24% in assay [4] (setting [8]); 91.6% (active) in assay [4] (at 50.0 µM). The growth inhibition was -2% in assay [5] (setting [7]); 41% in assay [5] (setting [8]); 93.5% (active) in assay [5] (at 50.0 µM); -7% in assay [6] (setting [7]); 72% (active) in assay [6] (setting [8]); 97.3% (active) in assay [6] (at 50.0 µM).
In the case of `Cc1ccc(C2CC(c3cccc([N+](=O)[O-])c3)=Nc3ccccc3S2)cc1` (configuration not stated), the growth inhibition is 0% in assay [1] (setting [7]); 19% in assay [1] (setting [8]); 57.5% in assay [1] (at 50.0 µM); 0% in assay [2] (setting [7]); 31% in assay [2] (setting [8]); 15.9% in assay [2] (at 50.0 µM). Moreover, the growth inhibition in assay [3] (setting [7]) is -1%; in assay [3] (setting [8]), 46%; in assay [3] (at 50.0 µM), 57.3%; in assay [4] (setting [7]) it was -6%; in assay [4] (setting [8]), -4%; in assay [4] (at 50.0 µM), 36.4%. Further, the growth inhibition was 11% in assay [5] (setting [7]); 78% (active) in assay [5] (setting [8]); 88% (active) in assay [5] (at 50.0 µM); 2% in assay [6] (setting [7]); 29% in assay [6] (setting [8]); 60.8% in assay [6] (at 50.0 µM).
On to `O=C1OC2=C(CCc3nc(-c4ccccc4)sc32)C(N(c2ccccc2)c2ccccc2)C1(Cl)Cl` (configuration not stated), for which the growth inhibition in assay [1] (setting [7]) is -4%; in assay [1] (setting [8]), 11%; in assay [1] (at 50.0 µM), 63.6%; in assay [2] (setting [7]) it was -5%; in assay [2] (setting [8]), 12%; in assay [2] (at 50.0 µM), 41.8%. The growth inhibition was 1% in assay [3] (setting [7]); 19% in assay [3] (setting [8]); 73% (active) in assay [3] (at 50.0 µM); -13% in assay [4] (setting [7]); -15% in assay [4] (setting [8]); 60.1% in assay [4] (at 50.0 µM). Moreover, the growth inhibition in assay [5] (setting [7]) was 0%; in assay [5] (setting [8]), -3%; in assay [5] (at 50.0 µM), 49%; in assay [6] (setting [7]) it was 2%; in assay [6] (setting [8]) it was 9%; in assay [6] (at 50.0 µM), 68.7%.
As for `CCN(CC)CCCC(C)Nc1cc(O)c2c(c1O)C(=O)c1ccccc1C2=O` (configuration not stated), the growth inhibition in assay [1] (setting [7]) was 96% (active); in assay [1] (setting [8]) it was 98% (active); in assay [1] (at 50.0 µM) it was 98.8% (active); in assay [2] (setting [7]) it was 95% (active); in assay [2] (setting [8]), 99% (active); in assay [2] (at 50.0 µM), 98.5% (active). Besides, the growth inhibition in assay [3] (setting [7]) is 98% (active); in assay [3] (setting [8]) it was 99% (active); in assay [3] (at 50.0 µM) it was 98.8% (active); in assay [4] (setting [7]), 53%; in assay [4] (setting [8]) it was 98% (active); in assay [4] (at 50.0 µM), 97.2% (active). Further, the growth inhibition was 95% (active) in assay [5] (setting [7]); 98% (active) in assay [5] (setting [8]); 97.8% (active) in assay [5] (at 50.0 µM); 94% (active) in assay [6] (setting [7]); 98% (active) in assay [6] (setting [8]); 98.8% (active) in assay [6] (at 50.0 µM).
